# From PubChem BioAssay
# RE007 growth inh = less growth of the S. pombe RE007 Vpr strain | S. pombe RE007 Vpr strain, BacTiter-Glo ATP luminescence, 24 h | Potency, µM (series often up to 92.2 µM), most hits filed as inhibitors | actives 0.21% (n = 360,000); active = well fitted falling curve with a large enough effect; inconclusive = small, poorly fitted or top-dose-only effect; inactive = no such curve, though single readings can be large or run the other way; also: nearly all actives have a fitted effect of over 50% in size
#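 Fission yeast strain RE007, carrying one chromosomally integrated HIV-1 vpr copy, was seeded at OD 0.01 in PMG+AL medium with 23 nL pinned compound. After 24 h at 30 °C and 99% humidity, viability was read by BacTiter-Glo luminescence.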
# FBPA Giardia inh = blocks Giardia fructose-bisphosphate aldolase activity | A8B2U2 | purified Giardia FBPA | Potency, µM (highest dose often 59.6 µM), most hits filed as inhibitors | actives 0.71% (n = 290,000); also: nearly all actives have a fitted effect of over 55% in size
# Target sequence (A8B2U2 whole entry, looked up): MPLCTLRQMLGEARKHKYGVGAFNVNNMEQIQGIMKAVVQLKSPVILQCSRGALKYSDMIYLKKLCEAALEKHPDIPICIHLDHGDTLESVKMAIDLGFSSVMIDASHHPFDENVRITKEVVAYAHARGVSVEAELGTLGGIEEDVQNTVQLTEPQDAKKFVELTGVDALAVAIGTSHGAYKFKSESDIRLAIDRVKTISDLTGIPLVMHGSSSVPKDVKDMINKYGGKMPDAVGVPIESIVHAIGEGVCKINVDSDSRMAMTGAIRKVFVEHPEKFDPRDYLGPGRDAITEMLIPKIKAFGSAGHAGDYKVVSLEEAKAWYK
#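 Giardia FBPA (40 nM reagent) was preincubated 10 min at RT with compound (up to 57.5 uM final), then substrate plus GAPDH/TPI/NAD/arsenate coupling system with diaphorase/resazurin was added; resorufin fluorescence (525/598 nm) was read after 20 min.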
# Cycloheximide cs = counter-screen hit for Shiga toxin inhibitors, cycloheximide | cell reporter, cycloheximide protein synthesis inhibition counterscreen | AID 2314 | max response, % | actives 12% (n = 300,000); in the data active = max response mostly above about 13%, no sharp cut-off; inactive = mostly below about 14%; also: read at 38.3 µM for the half of the compounds with a filed dose
# Shiga toxin inh = blocks Shiga toxin action in Vero cells; Vero cells, Shiga toxin protein synthesis inhibition reporter; inhibition, % at 38.7 µM; actives 9.2% (n = 290,000); in the data active = inhibition mostly above about 28%, no sharp cut-off; inactive = mostly below about 43%
# LmPK inhibitor = blocks Leishmania mexicana pyruvate kinase activity; Q27686; AID 1721; Potency, µM (top dose mostly 57.5 µM), hits mostly inhibitors; purified LmPK, Kinase-Glo ATP luminescence, 1 h; actives 0.37% (n = 290,000)
#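 Kinase-Glo luminescence read after 1 h RT reaction of 0.1 nM LmPK with 0.5 mM PEP and 0.1 mM ADP. Activity scaled between uninhibited and enzyme-free controls.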
# Tb PYK inh = inhibitors of Trypanosoma brucei pyruvate kinase | TbPYK enzyme, Kinase-Glo Plus ATP luminescence, 45 min | Potency, µM (top dose mostly 76.8 µM), usual class: inhibitors | actives 0.12% (n = 410,000) | AID 624173; also: nearly all actives have a fitted effect of over 50% in size
#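 Luminescent Kinase-Glo Plus end-point after 45 min room-temperature reaction of T. brucei pyruvate kinase started with 130 uM ADP (final). Buffer TEA 50 mM pH 7.2 with KCl, MgCl2, BSA, Tween-20; titration-based qHTS with fitted concentration-effect curves.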
# A number is an active result; . = inactive; ? = inconclusive; / = not tested or not shown; [ ] = another dose, or the depositor's remark. The full list was thinned out, with hits kept by preference. Unless noted, calls follow the shape of the dose curve; as a rule, active = well fitted curve in the direction sought with a large enough effect; inconclusive = small, poorly fitted or top-dose-only effect, or another doubt; inactive = no such curve, though single readings can be large; an effect the other way counts as inactive or inconclusive.
SMILES,RE007 growth inh,FBPA Giardia inh,Cycloheximide cs,Shiga toxin inh,LmPK inhibitor,Tb PYK inh
COc1ccc(-c2n[nH]c(=S)n2-c2ccc(C)cc2)cc1,.,.,.,.,2µM,?
C/C=C/c1ccc(OCC(=O)OCc2csc(Nc3ccc(C)cc3)n2)c(OC)c1,.,.,44,91,.,.
Cc1ccc(NC(=S)N2CCCCCC2)c(C)c1,.,.,18.2,.,.,.
Cc1ccc(CNC(=O)CSc2ccc(-c3cccs3)nn2)cc1,.,.,.,.,.,.
CCN1CCN(CCCNC(=O)c2cc3c(=O)n(C)c4ccccc4c3s2)CC1,/,/,/,/,/,.
COc1cccc(/C=N/NC(=O)c2c(-c3ccccc3)noc2C)c1O,.,.,.,.,.,.
O=C(COc1ccc(F)cc1)N1CCCc2ccccc21,.,.,.,.,.,.
Cc1nnc2c3cnn(-c4ccc(Cl)cc4)c3ncn12,/,.,27,77,.,/
Cc1nc(N)nc(N/N=C/c2c(F)cccc2Cl)n1,.,?,.,.,.,.
CC1(C)c2ccccc2-c2nc3ccccc3cc2C1O (configuration not stated),.,.,18,.,.,.
COc1ccc(OC(=O)c2ccncc2)cc1,.,.,.,.,.,.
Cc1ccc(C(=O)C(C(=O)/C=C/c2ccccc2)=C2SCCCS2)cc1,.,.,20,.,.,.
CCc1ccc(C2=CC(c3cccc(Br)c3)n3nnnc3N2)cc1 (configuration not stated),/,/,/,/,/,.
O=C(CNC(=O)c1ccc(Br)cc1)c1ccccc1,.,.,28,29,.,.
O=C(Nc1cccc2nsnc12)c1cc2c(cc1Cl)Sc1nccn1S2(=O)=O,.,/,/,/,/,.
COc1ccc(N2CCN(C(=O)Cn3cnc4sc(C)c(S(=O)(=O)N5CCCCC5)c4c3=O)CC2)cc1,/,/,/,/,/,.
Cc1noc(C)c1/C=N/Nc1ccccn1,.,.,.,.,.,.
COCCn1ccc2c(OCC(=O)Nc3ccccc3F)cccc2c1=O,/,/,/,/,/,.
CC(C)Cc1nc(N2CCN(C(=O)C(C)C)CC2)c(C#N)c2c1CCC2,.,.,54,.,.,.
CCOc1ccc(C(=O)C2CCN(C(=O)c3ccc([N+](=O)[O-])cc3)CC2)cc1,.,.,.,.,.,.
O=C(c1cc(-c2ccccc2O)on1)N1CCCCCC1,.,.,34,104,.,.
COc1cccc(OCc2nc3ccccc3c(=O)n2N)c1,.,.,27,84,.,.
COc1ccc(C2=NN(C(C#N)c3ccc(OC)cc3)C(c3ccccc3)C2)cc1 (configuration not stated),?,.,32.8,82.7,.,.
COC(=O)c1cn(CC(=O)NCc2ccco2)c2ccccc12,.,.,15,50,.,.
CC(C)(C)NC(=O)C(CCc1ccccc1)n1c(=O)c(-c2cc3ccccc3[nH]2)nc2ccccc21 (configuration not stated),.,/,/,/,/,/
SMILES,RE007 growth inh,FBPA Giardia inh,Cycloheximide cs,Shiga toxin inh,LmPK inhibitor,Tb PYK inh
O=C(N/N=C/c1ccncc1)c1ccc(OCc2ccccc2)cc1,.,.,.,.,.,.
Cc1cc(N)n2nc(-c3ccccc3)cc2n1,?,.,60,89,16µM,.
Cn1c(=O)n(-c2ccc(Br)cc2F)c(=O)c2sc3ccccc3c21,/,/,/,/,/,.
CC(Cc1cccs1)NC(=O)Nc1ccc(Cl)cc1 (configuration not stated),.,.,29,88,.,.
Cc1cc(C(=O)CSc2nnc(-c3ccc(F)cc3)o2)c(C)n1CC1COc2ccccc2O1 (configuration not stated),.,.,.,.,.,.
O=C(N/N=C/c1ccc(OCc2ccccc2)cc1)c1cccs1,.,.,43.0,65.9,.,.
O=C(Cc1cccs1)NCc1ccc2c(c1)OCO2,.,.,17,53,.,.
COc1cc(Nc2ccc(C(=O)O)cc2[N+](=O)[O-])cc(OC)c1,.,.,.,.,.,.
COc1ccc2nc(NC(=O)CSc3nc(SC)ns3)sc2c1,.,.,46.7,72.1,.,.
CCCC(=O)Nc1nc(-c2ccccc2)ns1,.,.,86,28,.,.
CC(Oc1ccc(C(=O)NCCc2ccccc2)cc1)C(=O)O (configuration not stated),.,.,.,.,.,.
Nc1nc(-c2cccs2)c(-c2cccs2)s1,.,.,.,.,.,.
C=Cc1ccc(Cn2c(C(=O)O)c(CNCCc3ccccc3)c3ccc(C)cc32)cc1,/,/,/,/,/,.
CCCCNc1ncnc2sc3c(c12)CCN(CCC)C3,.,.,.,.,.,.
CN(C)/C=C1\C(=O)N(c2ccc(Cl)cc2)CS1(=O)=O,.,.,36.3,85.9,.,.
C1=C(c2ccccc2)Nc2ccccc2N=C1c1ccccc1,.,.,.,36.5,.,.
CN(Cc1ccccc1)S(=O)(=O)c1ccc(Cl)c(C(=O)O)c1,.,.,.,.,.,.
O=C(CN1CCCCCC1)Nc1nc2ccccc2s1,.,/,/,/,/,.
COc1ccccc1CC(=O)NCc1ccc2c(c1)OCO2,.,.,16,29,.,.
COc1ccc(-n2c(=O)c3ccc(C(=O)NCc4ccc(C)cc4)cc3n(Cc3ccc(Cl)cc3)c2=O)cc1,/,/,/,/,/,.
Fc1ccccc1CNc1ccc(Cl)cc1,.,.,28,50,.,.
CC(C)C(=O)N1c2ncnn2C2(CCCCC2)[C@@H]2CCCC[C@@H]21,/,/,/,/,/,.
Cc1ccccc1NC(=O)CC(=O)Nc1ccccc1C,.,.,.,.,.,.
COc1ccc2c(c1)C(=NN)c1cc(OC)ccc1-2,.,/,45,.,.,.
C(=N\Nc1nc2ccccc2[nH]1)/c1ccncc1,.,.,32.5,69.0,.[11.5 µM],.
CC(=O)N1[C@H](Cc2ccccc2)C=C[C@]1(C)C(=O)NCCN1CCOCC1,.,.,11,.,.,.
O=C1CC(N2CCOCC2)C(=O)N1c1cccc(Cl)c1 (configuration not stated),?,.,.,.,.,.
NC(=O)c1ccc[n+]([C@H]2O[C@@H](COP(=O)([O-])OP(=O)(O)OC[C@H]3O[C@@H](n4cnc5c(N)ncnc54)[C@H](O)[C@@H]3O)[C@H](O)[C@@H]2O)c1,5µM,/,/,/,/,.
Cc1nonc1CC(=O)NC1CC(C)(C)Cc2c1cnn2-c1ccc(F)cc1 (configuration not stated),.,/,13.5,32.7,.,.
